Pf growth 48h = inhibits P. falciparum growth in the first generation, 48 h | P. falciparum luciferase growth in erythrocytes, 48 h | Potency, µM (titrated, usually from 28.7 µM), hits mostly inhibitors | hit rate 5.9% among 310,000 | AID 504832; active = well fitted inhibition curve with a large enough effect; inconclusive = small, poorly fitted or top-dose-only effect, or another doubt; inactive = no such curve, though single readings can be large or run the other way
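Firefly luciferase activity from engineered P. falciparum reports growth; inhibitors lower the luminescent signal. Cultures contained 2% hematocrit erythrocytes at 0.1% final parasitemia.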
SARS PLP yeast = blocks SARS-CoV papain-like protease in a yeast assay. hit rate 0.19% among 330,000. AID 485353. S. cerevisiae expressing SARS-CoV PLpro, growth rescue. Potency, µM (top dose mostly 32.9 µM), hits mostly activators; also: nearly all actives have a fitted effect of over 55% in size
RE007 growth inh = less growth of the S. pombe RE007 Vpr strain; S. pombe RE007 Vpr strain, BacTiter-Glo ATP luminescence, 24 h; Potency, µM (doses to about 92.2 µM), actives largely listed as inhibitors; hit rate 0.21% among 360,000; active = well fitted falling curve with a large enough effect; inconclusive = small, poorly fitted or top-dose-only effect; inactive = no such curve, though single readings can be large or run the other way; also: nearly all actives have a fitted effect of over 50% in size
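Fission yeast RE007 carrying one integrated HIV-1 vpr copy, seeded at OD 0.01 in PMG+AL medium with 23 nL pinned compound. Grown 24 h at 30 degrees; viability read by BacTiter-Glo luminescence after 5 min.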
NS1 inh = blocks influenza NS1 protein function; Potency, µM (top dose mostly 46.1 µM); hit rate 0.4% among 270,000; AID 2326; also: actives are rising curves; nearly all actives have a fitted effect of over 50% in size
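Recovery from NS1-induced slow growth read by OD600 in budding yeast switched to galactose assay medium (pH 6.0, -URA) at 1:100 dilution. Compound 23 nl per well; the matching strain lacking NS1 serves as control.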
Pf growth 96h = P. falciparum growth inhibition at 96 hours | P. falciparum luciferase reporter growth, 96 h | Potency, µM (doses to about 28.7 µM), hits mostly inhibitors | hit rate 6.9% among 320,000; active = well fitted inhibition curve with a large enough effect; inconclusive = small, poorly fitted or top-dose-only effect, or another doubt; inactive = no such curve, though single readings can be large or run the other way
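Two-generation exposure (96 h) targets delayed-death phenotype. Reporter parasites carrying integrated firefly luciferase, in red cells at 2% hematocrit and 0.05% parasitemia final, kept at 37 C, 5% CO2; luminescence loss indicates inhibition.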
A number is an active result; ! = not confirmed by another sample; [ ] = dose if it differs, or a comment. Compounds with a hit are over-represented: about 9.5% of the library has one in this group of screens. Unless noted, calls follow the shape of the full dose curve.

CC(=O)OC1C(N2CCCCC2)c2c(ccc(/C=C/C(=O)N3CCCCC3)c2O)OC1(C)C (stereo not drawn) was read as Pf growth 48h inconclusive, SARS PLP yeast inactive, RE007 growth inh inactive, NS1 inh inactive and Pf growth 96h inactive.
For Cc1ccc(S(=O)(=O)N2[C@@H](CO)CO[C@H]2CC(=O)c2ccc(F)cc2)cc1 the results were RE007 growth inh inactive.
For O=C(CCl)N(c1ccc(Cl)cc1)c1c[nH]c2ccccc12 the results were Pf growth 48h 2.3µM, SARS PLP yeast inactive, RE007 growth inh inactive and NS1 inh inactive.
`Cc1ccc(NC(=O)C(c2ccccc2)N2CCN(CC(=O)N3CCOCC3)CC2)cc1` (stereo not drawn) gave Pf growth 48h inconclusive, SARS PLP yeast inactive, RE007 growth inh inactive and Pf growth 96h inactive.
Cc1ccc(NC(=S)Nc2cc(-c3ccccc3)[nH]n2)cc1Cl was read as Pf growth 48h inconclusive, SARS PLP yeast inactive, RE007 growth inh inactive and Pf growth 96h inactive.
For CCN(CC(=O)Nc1ccccc1OC)Cc1csc(CC(=O)Nc2ccc(C)cc2)n1 the results were SARS PLP yeast inactive and RE007 growth inh inactive.
`COc1ccc2cc(C(=O)NCc3ccccc3CN3CCCC3)ccc2c1` gave Pf growth 48h 9.3µM, SARS PLP yeast inactive, RE007 growth inh inactive and Pf growth 96h inconclusive.
`Oc1ccc(Cl)cc1C=Nc1cnc2ccccc2c1` gave NS1 inh inactive.
COc1ccc(NC(=S)N/N=C/c2cccn2Cc2ccc(F)cc2Cl)cc1 was read as Pf growth 48h 3.7µM, SARS PLP yeast inactive, RE007 growth inh inactive and Pf growth 96h inconclusive.
Screening Cc1ccc(Cn2nnc3c(=O)[nH]c(C4CCN(C(=O)c5cccs5)CC4)nc32)cc1 returned Pf growth 48h 13.1µM, SARS PLP yeast inactive, RE007 growth inh inactive, NS1 inh inactive and Pf growth 96h inactive[5.75 µM].
For Cc1cc(C)nc(NS(=O)(=O)c2ccc(NC(=O)CSc3nc(-c4ccccc4)c(C#N)c(=O)[nH]3)cc2)n1 the results were Pf growth 48h inactive, SARS PLP yeast inactive, RE007 growth inh inactive and Pf growth 96h inactive.
`O=C(CCCCCn1nnc2ccccc2c1=O)Nc1ccccc1Cl` gave Pf growth 48h inactive, SARS PLP yeast inactive, RE007 growth inh inactive, NS1 inh inactive and Pf growth 96h inactive.
O=C(CNC(=O)OCc1ccccc1)NC1CCCCCC1 was read as Pf growth 48h inactive, SARS PLP yeast inactive, RE007 growth inh inactive, NS1 inh inactive and Pf growth 96h inactive.
For CCCC(=O)N1CCN(c2ccc(NC(=O)c3ccc([N+](=O)[O-])o3)cc2)CC1 the results were Pf growth 48h 17µM, SARS PLP yeast inactive, RE007 growth inh inactive and Pf growth 96h inactive.
`CCC(=O)NC1=C(NC(C)c2ccccc2)C(=O)c2ccccc2C1=O` (stereo not drawn) gave SARS PLP yeast inactive, RE007 growth inh inactive, NS1 inh inactive and Pf growth 96h 0.93µM.
CCOC(=O)c1cccc(NC(=O)CSc2nnc(COc3ccccc3C)o2)c1 was read as Pf growth 48h inactive, SARS PLP yeast inactive, RE007 growth inh inactive, NS1 inh inactive and Pf growth 96h 7.4µM.
For O=C(NC1C=CS(=O)(=O)C1)c1sc2ccccc2c1Cl (stereo not drawn) the results were Pf growth 48h 8.3µM, SARS PLP yeast inactive, RE007 growth inh inactive and NS1 inh inactive.
For CC1(C(=O)NCc2ccccc2Br)CCN1Cc1ccc(-c2ccccn2)cc1 (stereo not drawn) the results were RE007 growth inh inactive[18.4 µM].
For CCOC(=O)COc1ccccc1/C=C1/NC(=O)NC1=O the results were Pf growth 48h inactive, SARS PLP yeast inactive, RE007 growth inh inactive, NS1 inh inactive and Pf growth 96h 10.4µM.
`CCOC(=O)c1nn(-c2ccc(Cl)cc2)c2nc(-c3ccc(C)cc3)c(C#N)c(=O)n12` gave Pf growth 48h 9.3µM, SARS PLP yeast inactive, RE007 growth inh inactive and NS1 inh inactive.
`COc1cc(OC)c(-c2c3cc(O)c(=O)cc-3oc3cc(O)c(O)cc23)cc1OC` gave Pf growth 48h 2.33µM, SARS PLP yeast 3.16µM, RE007 growth inh inconclusive, NS1 inh inactive and Pf growth 96h 3.7µM.
`CN1CCN(CCCNC(=O)c2ccc(CS(=O)(=O)c3ccc(Br)cc3)o2)CC1` gave SARS PLP yeast inactive, RE007 growth inh inactive, NS1 inh inactive and Pf growth 96h 8.3µM.
Screening CCCc1cc(=O)[nH]c(SCC(=O)N(CC)c2c(N)n(Cc3ccccc3)c(=O)[nH]c2=O)n1 returned Pf growth 48h inactive, SARS PLP yeast inactive, RE007 growth inh inactive and Pf growth 96h inactive.
CCOc1ccc(C2=CSC3=NCCN23)cc1 was read as Pf growth 48h inconclusive, SARS PLP yeast inactive, RE007 growth inh inactive, NS1 inh inactive and Pf growth 96h inactive.
Screening COc1ccc2nc3cc(Cl)ccc3c(Nc3cc(C(C)C)c(O)cc3C)c2c1 returned Pf growth 48h 0.021µM, SARS PLP yeast inactive, RE007 growth inh inactive, NS1 inh inactive and Pf growth 96h 0.066µM.
Cc1ccc(S(=O)(=O)N2CCN(C(C(=O)Nc3ccc(F)cc3)c3ccccc3)CC2)cc1 (stereo not drawn) was read as Pf growth 48h inconclusive, SARS PLP yeast inactive, RE007 growth inh inactive, NS1 inh inconclusive and Pf growth 96h inconclusive.
For CCC(=O)N1CCN(c2ccc(NC(=O)COc3ccccc3Cl)cc2)CC1 the results were SARS PLP yeast inactive, RE007 growth inh inactive, NS1 inh inactive and Pf growth 96h 5.86µM.
`CN1C(=O)[C@@](O)(c2cn(C)c3ccccc23)c2cc(Br)ccc21` gave RE007 growth inh inactive.
`Cc1ccc2[nH]c(=O)c(CN(CCc3ccccc3)C(c3nnnn3Cc3ccco3)C(C)C)cc2c1` (stereo not drawn) gave Pf growth 48h 3.3µM, SARS PLP yeast inactive, RE007 growth inh inactive, NS1 inh inconclusive and Pf growth 96h inconclusive.
`CCCc1nc2oc3c(NCCOCCO)ncnc3c2c2c1COC(C)(C)C2` gave Pf growth 48h inactive, SARS PLP yeast inactive, RE007 growth inh inactive, NS1 inh inactive and Pf growth 96h 3.7µM.
For O=C(CCc1ccccc1)N/N=C/c1cc(Br)ccc1O the results were Pf growth 48h 4.1µM, SARS PLP yeast inactive, RE007 growth inh inactive, NS1 inh inactive and Pf growth 96h 6.6µM.
Screening CCn1cc(CN2CCc3c([nH]c4ccccc34)C2c2cccc(OC)c2OC)c(C)n1 (stereo not drawn) returned Pf growth 48h 12µM, SARS PLP yeast inactive, RE007 growth inh inconclusive, NS1 inh inactive and Pf growth 96h inactive.
`N#Cc1ccc(N=c2ssnc2Cl)cc1` gave Pf growth 48h inactive, SARS PLP yeast inactive, RE007 growth inh 35µM!, NS1 inh inactive and Pf growth 96h 12µM!.
Cc1cccc(C)c1-n1nnnc1C(c1ccnc2ccccc12)N(C)Cc1ccc(Cl)c(Cl)c1 (stereo not drawn) was read as RE007 growth inh inactive.
